Our source for the caspase activation values is PubChem BioAssay AID2462 (Broad Institute, 2010).

Molecules are shown by their SMILES. Screen size: about 330,000 compounds; about 220 (0.067%) were called active. The sample as a whole holds a higher share of actives than the screen did. Values without a mark were called inactive.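 The calls were made as follows: active = over half of replicate activation scores above 10%, or exactly half above 10 with the replicate mean above 10; inconclusive = replicate mean below 10 yet half the replicates above 10; inactive = over half of replicates below 10.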

This assay can be described thus: inducers of caspase signal in A1-primed MEFs – cell-based, luminescence, HTS, A1 inhibitor project, primary screen (AID 2462). Conditions: MEF A1-2A-BIM cells, Caspase-Glo 3/7 luminescence, 3 h; active compounds read high; percent of clofoctol response, vehicle zero; concentration not given here.
For the compound `O=C(O)c1cc2ccccc2c(=O)s1`, the caspase activation is 1.64%.

In the case of `COCCNc1ccc(-c2n[nH]c(=O)c3ccccc23)cc1[N+](=O)[O-]`, the caspase activation was -1.33%.

On to `Cc1ccc(-n2ncc3c2CC(C)(C)CC3NC(=O)Cc2c(C)noc2C)cc1` (configuration not stated), for which the caspase activation is 1.06%. In the case of `Cc1cccc(NS(=O)(=O)c2ccc(C)c(C(=O)NCC(c3ccccc3)N(C)C)c2)c1` (configuration not stated) it was 1.2%; in that of `COCCn1c(N)c(NCc2ccccc2)c(=O)[nH]c1=O`, -0.132%. In the case of `COc1ccc(CNC(=O)c2ccc(NS(=O)(=O)c3ccc4[nH]c(=O)[nH]c4c3)cc2)cc1OC` it was -0.468%; in that of `CCOC(=O)c1c(-c2cccc(N)c2)cn2ccccc12`, 0.104%; in that of `COc1ccc(C2C(C#N)=C(N)Oc3cc(N)ccc32)cc1OC` (configuration not stated), 0.292%. As for `CCOC(=O)/C(=C\c1ccc([N+](=O)[O-])cc1)C(=O)c1cc(C(C)=O)c(Nc2ccccc2)s1`, the caspase activation was 46.4% (active). In the case of `Cc1c(C(=O)NNC(=O)c2ccncc2)oc2ccccc12` it was -1.06%. In the case of `Cc1ccc(S(=O)(=O)c2c[nH]c3ccc(C)cc3c2=O)cc1` it was -2.55%; in that of `Cc1ccc(-n2c(SCC(=O)Nc3ncc(Cl)cc3Cl)nc3ccccc32)cc1`, 0.221%. As for `Cc1ccc(C(C[N+](=O)[O-])c2c(C)cc3ccccn23)cc1` (configuration not stated), the figure is 1.62%. For the compound `CC(=O)C(C)n1cnc2scc(-c3ccc(C)cc3)c2c1=O` (configuration not stated), the caspase activation is 0.409%. With `CCCc1cc(C(=O)Nc2ccc(Cl)cn2)cs1`, the caspase activation was -8.84%. Take `CCOc1ccc(Br)cc1S(=O)(=O)Nc1ccc(S(=O)(=O)Nc2cc(C)on2)cc1`: the caspase activation is 1.21%.

On to `CCCCC(O)(CCCC)C(=O)NN(C(=O)CCl)c1ccccc1`, for which the caspase activation is 0.273%. In the case of `O=C1CCCc2nn(-c3ccccc3)nc21` it was -0.0976%. Turning to `CC(=O)c1ccccc1NC(=O)C1CC(=O)N(c2ccc3c(c2)OCCO3)C1` (configuration not stated), the caspase activation is 0.41%. As for `CCOC(=O)c1c(C)n(C)c2ccc(OC)c(NS(=O)(=O)CC)c12`, the figure is -0.135%. Take `COc1cc(C2C(N3C(=O)c4ccccc4C3=O)C(=O)N2c2ccc(C)c(C)c2)cc(OC)c1OC` (configuration not stated): the caspase activation is 0.266%. In the case of `Cc1ccc(CNC(=O)CCS(=O)(=O)c2ccc3c(c2)CC(C)N3C(=O)C2CC2)o1` (configuration not stated) it was 3.53%; in that of `O=S(=O)(c1ccccc1)N(Cc1cccc(F)c1)c1ccccc1`, 0.447%. As for `COc1ccc(Nc2ccc([N+](=O)[O-])cn2)cn1`, the figure is -0.342%. On to `CN(C(=O)CSc1nnc(N)s1)c1c(N)n(Cc2ccccc2)c(=O)[nH]c1=O`, for which the caspase activation was 0.167%. As for `ON=C1/C(=N\O)CC2(C/C1=N/O)OCCO2`, the figure is 0.622%. As for `CC(C)(O)C#Cc1ncc(C(F)(F)F)cc1Cl`, the figure is 0.0403%.

Turning to `CCOc1ccccc1-n1c(SCC(=O)NCc2ccco2)nnc1-c1ccncc1`, the caspase activation was -0.681%. As for `N#CCOc1ccc(C2=NO[C@@H]3[C@@H]4C[C@@H]([C@H]5C(=O)N(c6ccc7c(c6)OCO7)C(=O)[C@@H]45)[C@H]23)cc1`, the figure is 0.442%; as for `COc1ccc(CNC(=O)CN2CCC(n3nnc4cc(F)ccc43)CC2)cc1`, -0.421%; as for `C=CCC1(C#N)C(=S)NC(C)=C(C(=O)OCC)C1c1ccccc1` (configuration not stated), 0.0109%.

As for `CCS(=O)(=O)c1cc([N+](=O)[O-])c(Sc2ccccc2N)s1`, the caspase activation is 1.52%. As for `O=C(O)c1cccnc1Sc1ncnc2sc3c(c12)CCC3`, the figure is -0.234%; as for `O=[N+]([O-])C(=c1ccc2c(c1)N1C3=C(CCCC3)CC3CCCCC31N=2)[N+](=O)[O-]` (configuration not stated), 6.39% (active); as for `O=C(CCc1nnc2ccc(NCc3ccccc3Cl)nn12)NCC1CCN(C2CCCC2)C1` (configuration not stated), -0.323%. As for `COc1ccc(OC)c(/C=C/C(=O)c2ccc3c(c2)OCO3)c1`, the figure is -0.508%.

For `COc1ccc(C[C@H]2CN3C(=NC[C@H]3C)N2CCNC(=O)CCC2CCCCC2)cc1`, the caspase activation is 0.277%. Consider `CC(C)n1cnc2c(NCc3ccccc3)cc(N[C@@H](CO)Cc3ccccc3)cc21`, for which the caspase activation is -2.12%. In the case of `O=[N+]([O-])/C=C/c1ccc2c(ccn2Cc2ccccc2)c1`, the caspase activation is 9.93% (active). As for `O=C(O)CC1S/C(=N\N=C/c2ccccc2O)N(c2ccc(O)cc2)C1=O` (configuration not stated), the figure is 0.687%; as for `O=C(c1cc2ccccc2o1)N1CCN(S(=O)(=O)c2ccc(Cl)s2)CC1`, -0.105%; as for `O=C1CC(Cc2ccccc2)C(=O)N1c1ccc(Cl)cn1` (configuration not stated), -0.386%. With `O=C1CCC(C(=O)N2CCC(O)(c3ccccc3)CC2)CN1CCc1ccccc1` (configuration not stated), the caspase activation was 0.199%. In the case of `COc1cccc(NC(=O)Cn2c3ccc(F)cc3c3nc4n(c(=O)c32)CCS4)c1` it was -1.98%; in that of `O=C(CCc1n[nH]c(=O)[nH]c1=O)N/N=C/c1ccc(Br)o1`, -0.493%. As for `COc1ccc(N2CCN(C(=O)CCSCc3ccccc3F)CC2)cc1`, the figure is -0.325%.

`CN(c1ccc2nc3ccccc3c(=O)n2n1)C1CCCCC1`: the caspase activation was 0.636%. In the case of `COc1ccc2c(c1)CCNC2Cc1ccc(OC)c(O)c1` (configuration not stated) it was 2.35%. In the case of `Nc1ccccc1SC(C[N+](=O)[O-])c1ccccc1` (configuration not stated), the caspase activation was 9.45% (active). For `O=C1Nc2c(Br)cc(Br)cc2C1(O)N1CCOCC1` (configuration not stated), the caspase activation was -1.16%.

For `O=C(C1CCCO1)N1CCN(C(=S)NC2CC2)CC1` (configuration not stated), the caspase activation is -0.789%. As for `COc1cc(SC#N)ccc1N=Cc1c(C)[nH]n(-c2ccc(C)cc2)c1=O`, the figure is 11.1% (active). Consider `Cn1c(C(=O)O)ccc1S(=O)(=O)N(Cc1ccccc1)Cc1ccccc1`, for which the caspase activation is -0.442%. On to `CC(=O)Nc1ccc(Sc2ccccc2C(=O)N2CCCC2)cn1`, for which the caspase activation is 0.126%. With `CCc1ccc(/C=N/NC(=O)c2ccc(OC3CCCC3)cc2)s1`, the caspase activation was -0.334%.

On to `NC(=O)COC(=O)c1cc(S(=O)(=O)N2CCN(c3ccccc3)CC2)ccc1Cl`, for which the caspase activation was 0.691%. In the case of `CC1CCCN(C(C(=O)Nc2ccc(C(C)C)cc2)c2ccc3c(c2)OCO3)C1` (configuration not stated) it was -0.471%.
